Data: PubChem BioAssay AID1439 (NMMLSC, 2008)
Hit rate of the full screen: of about 220,000 compounds, about 770 (0.35%) were called active. Not shown: some 15% with an inconclusive outcome. No stated cut-off is given here; in the data, active means binding response below about 49% or above about 150%; inconclusive means no clear call, values can overlap the other calls; inactive means in between. Shown is part of a subset that was picked to be rich in actives. Residues, ends and D or L forms follow the SMILES beside them. *: point of attachment. OPac = O=C(CO*)c1ccccc1; Bz = O=C(c1ccccc1)*

Biological target: Guanine nucleotide-binding protein G(o) subunit alpha (Homo sapiens) (UniProt P09471)
Sequence (P09471 whole entry, looked up): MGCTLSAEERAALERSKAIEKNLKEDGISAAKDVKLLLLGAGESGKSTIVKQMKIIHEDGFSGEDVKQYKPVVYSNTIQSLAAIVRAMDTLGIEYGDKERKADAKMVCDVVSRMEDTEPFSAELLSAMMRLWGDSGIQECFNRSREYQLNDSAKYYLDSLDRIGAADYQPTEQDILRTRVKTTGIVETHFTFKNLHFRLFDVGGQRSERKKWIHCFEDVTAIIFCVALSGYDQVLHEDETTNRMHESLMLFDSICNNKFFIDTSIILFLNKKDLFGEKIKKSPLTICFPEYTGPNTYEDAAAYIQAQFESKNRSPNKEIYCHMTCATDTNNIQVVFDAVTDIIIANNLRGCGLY
Test: compounds changing RGS7 association with Galphao – biochemical, multiplexed bead flow cytometry, primary screen (AID 1439);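 further: fluorescent Galphao held in activated GDP-AlF4 state binding bead-coupled RGS7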
Details: at 10 µM, actives lie on both sides

Binding response (% of control), active:
COc1ccc(CCC(=O)OCC(=O)Nc2ccc(C)c(S(=O)(=O)N(C)C)c2)cc1 45.2% [inhibitor]
CCCC(=O)n1nc(-c2ccccc2)nc1N 23.4% [inhibitor]
CN(CC(=O)NC1CCCCC1)S(=O)(=O)c1cccc2cccnc12 241%
COc1ccc(C(=O)COC(=O)c2ccc3ccccc3n2)cc1 39% [inhibitor]
CCCC1C(c2ccccc2)C(C#N)(C#N)C2(C#N)CC1(N)NC2=O (stereo not given) 152%
COc1cccc(C(=O)NCCSc2ccc(Br)cc2)c1 16.5% [inhibitor]
CN(C)CCN=c1cc(-c2ccccc2)oc2ccc(Cl)cc12 155%
O=C(Nc1cccc(F)c1)c1coc(=O)c(Br)c1 45.3% [inhibitor]
C=CCn1c(=NC(=O)c2cccs2)sc2cc(NC(C)=O)ccc21 152%
CCCC(=O)N=c1sc2cccc(F)c2n1C 18% [inhibitor]

Binding response (% of control), inactive:
O=S(=O)(c1ccccc1)N(CC(O)CN1CCCCC1)c1ccccc1 (stereo not given) 110%
Cc1cnc(C(=O)N2CCCC(C(=O)c3ccc(C(F)(F)F)cc3)C2)cn1 (stereo not given) 107%
O=C(CCc1ccccc1)Nc1ccc(NC(=O)C2CCCCC2)nc1 105%
COc1cc(/C=C/C(=O)N2c3ccccc3Sc3ccc(C(F)(F)F)cc32)cc(OC)c1OC 104%
Nn1c(SCC(=O)Nc2nccs2)nncc1=O 102%
Cc1cc(C)n(CCNCc2c(C(=O)N3C[C@@H](C)O[C@@H](C)C3)nc3ccc(Cl)cn23)n1 98.3%
Cc1ccc(N2C(=O)C(Cc3ccccc3)NC2=S)cc1 (stereo not given) 99%
COc1ccccc1NC(=O)C[n+]1ccccc1 99.2%
CC(=O)NC1C(OCc2ccccc2)OC(COC(C)=O)C(OC(C)=O)C1OC(C)=O (stereo not given) 99.5%
O=C(CSc1nnc(-c2c[nH]c3ccccc23)o1)c1ccccc1 95.2%
O=C(Cc1c[nH]c2ccccc12)OCCOC(=O)Cc1c[nH]c2ccccc12 95%
FC(F)(F)c1cccc(Cc2noc(CN3CCC(N4CCCCC4)CC3)n2)c1 104%
Cc1nc2ccccc2c(C)c1C(=O)c1ccc(F)cc1 97.5%
O=C(CNC(=O)c1ccccc1)NCC(=O)OCC(=O)c1ccccc1 (Bz-Gly-Gly-OPac) 113%
C=CCN1C2CCCC1CC(NC(=S)Nc1cccc(OC)c1)C2 (stereo not given) 102%
O=C(O)c1ccccc1-c1ccccc1C(=O)NCc1cccnc1 104%
Cc1ccc(CN2CCN(Cc3ccccc3-c3ccco3)CC2CCO)o1 (stereo not given) 90.6%
O=C(CCN1CCN(C/C=C/c2ccccc2)CC1)Nc1cccc(F)c1 101%
CN(CCC1CCOCC1)Cc1cn[nH]c1-c1ccc(-c2ccccc2)cc1 93%
COc1ccc(Br)cc1/C=N/NC(=O)c1cccc(S(=O)(=O)N2CCOCC2)c1 112%
CC(=O)c1ccc(NC(=O)CSC(=S)N2CCCC2)cc1 102%
Cc1c(NC(=S)NC(=O)CCc2ccccc2)c(=O)n(-c2ccccc2)n1C 103%
O=C(O)CCn1c(SCc2cc(=O)n3ccccc3n2)nc2ccsc2c1=O 101%
Cc1ccc(S(=O)(=O)NCCc2nnc3ccc(SCc4cccnc4)nn23)cc1 95.6%
CC(=O)Nc1ccc(NC(=O)COc2ccccc2C(=O)Nc2cccc(Cl)c2Cl)cc1 94.1%
CCOC(=O)C1C(c2ccc(Cl)cc2)NC(=S)NC1(O)C(F)(F)F (stereo not given) 103%
CCC(=O)NC(=S)Nc1ccc(NC(=O)c2ccco2)c(Cl)c1 102%
Clc1cccc(-c2nc(NCC3CCCO3)c3ccccc3n2)c1 (stereo not given) 99.5%
CCOc1ccc(CN2CCN(Cc3ccc(C)o3)CC2CCO)cc1 (stereo not given) 98.7%
Cc1ccccc1C(=O)Nc1ccc(N2CCCCCC2)cc1 91.3%
CC1(C)CC(=O)C(CC(=O)N2CCC(Cc3ccccc3)CC2)C(=O)C1 106%
COc1ccc(CC(=O)N/N=C(\C)c2ccccn2)cc1 93.4%
Cc1ccc(S(=O)(=O)/N=C(/Nc2ccc3[nH]c(=O)[nH]c3c2)c2ccccc2)cc1 104%
CCOC(=O)c1[nH]cnc1C(=O)Nc1ccccc1C 100%
COc1ccc(C(=O)NC2CCN(C(=S)NCCc3ccccc3)CC2)cc1 91.3%
O=C(Nc1cccc(Cl)c1N1CCOCC1)c1ccc2c(c1)OCCO2 108%
CN1CCN(Cc2c(O)ccc3c2oc(=O)c2ccccc23)CC1 99.2%
O=C(CCCCCn1c(=O)[nH]c2ccccc2c1=O)NCCc1c[nH]c2ccccc12 102%
CCOc1ccccc1NC(=O)CCN1CCN(S(=O)(=O)c2ccc(OC)cc2)CC1 100%
COc1cccc(-n2nc(C(=O)N3CCN(Cc4ccccc4)CC3)c3ccccc3c2=O)c1 98.7%
NC(=O)c1ccc(CN2CCC(Cc3ccccc3)CC2)cc1 99.1%
CCCn1c(NC(=O)C23CC4CC(CC(O)(C4)C2)C3)nc2ccccc21 104%
O=C(COc1ccccc1)N1CCc2ccccc2C1 103%
Cc1c(CN2CCC(C)CC2)c(=O)n(-c2ccccc2)n1C 97%
O=[N+]([O-])c1ccc(Sc2n[nH]c(-c3ccco3)n2)nc1 105%
Cc1cc2c(c(=O)n1Cc1ccco1)C(c1ccccc1)C(C#N)=C(N)O2 (stereo not given) 101%
O=C(CN1CCCCCC1)N1c2ccccc2Sc2ccc(C(F)(F)F)cc21 89.4%
O=C(CN1CCN(c2ccc(Cl)cc2)CC1)N1CCCC1 102%
Cn1c(=NC(=O)C2CC2)sc2cc(F)cc(F)c21 95.6%
O=C1NC2(CCCCCC2)C(=O)N1CCS(=O)(=O)Oc1ccccc1 97.1%
